Some test systems named below: NCI-H23 lung; NCI-H226 lung; NCI-H322M lung; HOP-62 NSCLC; NCI-H460 lung; NCI-H522 lung; A549/ATCC NSCLC; 786-0 renal; COLO 205 colon; DU-145 prostate; K-562 leukemia; MALME-3M melanoma; MDA-MB-231 breast; RXF 393 renal; SF-268 CNS; SF-295 CNS; SF-539 CNS; UACC-257 melanoma; M14 melanoma; HCT-15 colon.
Holding throughout (experiment): NCI-60 one-dose screen, 48 h (100 = growth as untreated, 0 = no growth, -100 = all killed)
Holding throughout (settings): 10 µM unless noted

About 83,000 compounds went through this panel and 20% of them were active in at least one assay; those are over-represented in the sample as a whole.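 How to read the values: 0–100, growth inhibition (40 = 60% inhibited); 0, no net growth; -100 to 0, cell death (-40 = 40% of starting cells died; -100 = all dead).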 Unmarked numbers belong to inactive results. Active and inactive are the calls of the source. The calls were made as follows: active = growth percent below 10; inactive = the rest.

Regarding `COc1ncc(-c2ccc3nccc(C#CCN4CCN(S(C)(=O)=O)CC4)c3c2)cc1NS(=O)(=O)c1ccc(F)cc1F`, the growth in the assay with NCI-H23 lung was 6.7% (active); in the assay on NCI-H226 lung, 9.35% (active); in the assay with NCI-H322M lung, -11.8% (active); in the assay with HOP-62 NSCLC, 9.92% (active); in the assay with NCI-H460 lung, 6.27% (active); in the assay with NCI-H522 lung, -1.57% (active). Besides, the growth with A549/ATCC NSCLC was 5.73% (active); with 786-0 renal it was -8.36% (active); in the assay with COLO 205 colon it was -55.1% (active); in the assay on DU-145 prostate, 17.9%; with K-562 leukemia it was 8.7% (active); in the assay on MALME-3M melanoma, -32.3% (active). Moreover, the growth in the assay on MDA-MB-231 breast was 10.5%; in the assay on RXF 393 renal it was -23.5% (active); in the assay with SF-268 CNS it was 6.1% (active); in the assay on SF-295 CNS, 13%; with SF-539 CNS, -16.1% (active); in the assay with UACC-257 melanoma it was -4.75% (active). Moreover, the growth with M14 melanoma is -2.97% (active); with HCT-15 colon it was 10.4%.

As to `Cc1cc2c(cc1[N+](=O)[O-])NC(CNC(C)C)CC2` (stereo not given), the growth with NCI-H23 lung is 93.9%; with NCI-H226 lung it was 93.6%; in the assay with NCI-H322M lung, 113%; in the assay on HOP-62 NSCLC, 103%; with NCI-H460 lung, 107%; with NCI-H522 lung, 105%. Also, the growth with A549/ATCC NSCLC was 104%; in the assay on 786-0 renal it was 92.9%; in the assay with COLO 205 colon, 120%; in the assay with DU-145 prostate, 105%; with K-562 leukemia, 96.5%; in the assay with MALME-3M melanoma, 117%. Moreover, the growth with MDA-MB-231 breast is 107%; in the assay with RXF 393 renal, 117%; in the assay with SF-268 CNS it was 95.1%; in the assay with SF-295 CNS, 102%; in the assay with SF-539 CNS, 103%; in the assay with UACC-257 melanoma, 106%. For the same molecule, the growth with M14 melanoma was 92%; with HCT-15 colon, 102%.

Take `O=C1OCC/C1=C\OCCCO/C=C1\CCOC1=O`: the growth is 102% in the assay on NCI-H23 lung; 103% with NCI-H226 lung; 100% with NCI-H322M lung; 122% in the assay with HOP-62 NSCLC; 107% in the assay on NCI-H460 lung; 98.3% in the assay on NCI-H522 lung. The growth in the assay with A549/ATCC NSCLC is 98.7%; with 786-0 renal, 102%; in the assay with COLO 205 colon it was 141%; in the assay with DU-145 prostate, 115%; in the assay on K-562 leukemia, 107%; in the assay with MALME-3M melanoma, 95.2%. In addition, the growth in the assay on MDA-MB-231 breast is 107%; in the assay on RXF 393 renal, 117%; with SF-268 CNS, 109%; in the assay on SF-295 CNS, 106%; in the assay with SF-539 CNS, 105%; with UACC-257 melanoma, 106%. Besides, the growth in the assay on M14 melanoma is 110%.

Regarding `COc1cc(C2C=C(c3ccc(C)cc3)Nc3nc(SC)[nH]c(=O)c32)ccc1Oc1ccnc2cc(Cl)ccc12` (stereo not given), the growth was 80.7% with NCI-H23 lung; 79.7% in the assay on NCI-H226 lung; 84% with NCI-H322M lung; 113% in the assay on HOP-62 NSCLC; 70.2% in the assay on NCI-H460 lung; 75% with NCI-H522 lung. In addition, the growth in the assay with A549/ATCC NSCLC is 63.1%; in the assay with 786-0 renal, 85.1%; with COLO 205 colon, 101%; with DU-145 prostate it was 64.5%; in the assay on K-562 leukemia, 75.6%; with MALME-3M melanoma, 80.1%. Further, the growth with MDA-MB-231 breast is 73.6%; in the assay with RXF 393 renal, 83.4%; in the assay with SF-268 CNS it was 59.6%; with SF-295 CNS, 70.1%; in the assay on SF-539 CNS it was 100%; with UACC-257 melanoma it was 62.7%. Besides, in the assay on M14 melanoma, the growth is 85.1%.

In the case of `CCOc1cccc(C2CC(=O)Nc3cc4c(cc32)OCO4)c1` (stereo not given), the growth with NCI-H23 lung is 77.9%; with NCI-H226 lung it was 65%; in the assay with NCI-H322M lung, 91.1%; with HOP-62 NSCLC, 87%; in the assay on NCI-H460 lung, 94.2%; in the assay on NCI-H522 lung, 66.5%. The growth in the assay with A549/ATCC NSCLC is 94.2%; in the assay on 786-0 renal, 93.4%; in the assay on COLO 205 colon, 96.8%; in the assay on DU-145 prostate, 94.5%; in the assay on K-562 leukemia it was 48.2%; in the assay on MALME-3M melanoma, 83.4%. In addition, the growth in the assay on MDA-MB-231 breast was 111%; in the assay with RXF 393 renal it was 78.8%; in the assay on SF-268 CNS it was 89.4%; with SF-295 CNS it was 76%; with SF-539 CNS, 91.7%; in the assay on UACC-257 melanoma it was 94.5%. In addition, the growth in the assay with M14 melanoma was 102%.

Turning to `COc1cc(C2CC(=O)Nc3c2cc(Br)c2ccccc32)cc(Br)c1OC` (stereo not given), the growth in the assay with NCI-H23 lung is 58.8%; with NCI-H226 lung it was 27.1%; in the assay with NCI-H322M lung, 40.7%; with HOP-62 NSCLC, 24%; in the assay on NCI-H460 lung, 10.9%; with NCI-H522 lung, 21.3%. The growth was 3.52% (active) in the assay on A549/ATCC NSCLC; 0.846% (active) in the assay on 786-0 renal; 37.1% in the assay on COLO 205 colon; 64.7% with DU-145 prostate; 20.2% in the assay on K-562 leukemia; 39.9% in the assay with MALME-3M melanoma. For the same molecule, the growth is 28% in the assay with MDA-MB-231 breast; 35.8% with RXF 393 renal; 55.4% in the assay with SF-268 CNS; -31.3% (active) in the assay on SF-295 CNS; 74.4% with SF-539 CNS; 73.4% with UACC-257 melanoma. For the same molecule, the growth in the assay on M14 melanoma was 48.2%.

As to `C[C@]12CC[C@@H]3c4ccc(O)c([N+](=O)[O-])c4CC[C@H]3[C@@H]1CC[C@@H]2NS(=O)(=O)c1ccc(C(F)(F)F)cc1`, the growth is 28% in the assay on NCI-H23 lung; 53.7% in the assay with NCI-H226 lung; 54.1% in the assay on NCI-H322M lung; 56.2% with HOP-62 NSCLC; 10.5% in the assay on NCI-H460 lung; -67.8% (active) in the assay on NCI-H522 lung. For the same molecule, the growth in the assay on A549/ATCC NSCLC is 19.5%; in the assay on 786-0 renal it was 43%; with COLO 205 colon it was 98%; in the assay with DU-145 prostate it was 47.4%; in the assay on K-562 leukemia, 6.98% (active); in the assay with MALME-3M melanoma, 31%. For the same molecule, the growth is -9.58% (active) in the assay with MDA-MB-231 breast; -1.18% (active) in the assay with RXF 393 renal; 36% in the assay with SF-268 CNS; 18.7% in the assay on SF-295 CNS; 62.4% in the assay with SF-539 CNS; 44% with UACC-257 melanoma. The growth with M14 melanoma was 34.2%; with HCT-15 colon, 18%.

For the molecule `O=C(C=C=Nc1ccccc1)C(=O)N=C=Cc1ccccc1`, the growth in the assay with NCI-H23 lung was 63.3%; in the assay on NCI-H226 lung, 67.7%; with NCI-H322M lung, 93.9%; in the assay with HOP-62 NSCLC it was 90.5%; in the assay on NCI-H460 lung, 92.2%; in the assay on NCI-H522 lung, -82.5% (active). Moreover, the growth in the assay on A549/ATCC NSCLC is 79.8%; in the assay with 786-0 renal it was 79.3%; in the assay on COLO 205 colon it was 13.5%; with DU-145 prostate, 40.2%; with K-562 leukemia, -18.8% (active); in the assay with MALME-3M melanoma, -20.9% (active). The growth in the assay on MDA-MB-231 breast is 94.6%; in the assay on RXF 393 renal, -46% (active); with SF-268 CNS, 69.1%; with SF-295 CNS it was 99.3%; with SF-539 CNS it was 85.1%; in the assay with UACC-257 melanoma, 43.3%. Also, the growth in the assay with M14 melanoma is 44.2%.
